# Source: PubChem BioAssay (NCI)
# About 79,000 compounds went through this panel and 15% of them were active in at least one assay; those are over-represented in the sample as a whole. Unmarked numbers belong to inactive results. Cut-off read from the data, not from the text of the source: active = growth inhibition above about 70%; inactive = the rest.
# Assay: NCI Yeast Anticancer Drug Screen. Data for the cln2 rad14 strain (AID 165);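 note: 0% = growth equal to vehicle treated cultures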
# Conditions: S. cerevisiae cln2 rad14 strain, at 50.0 µM, stronger effect = higher value
# In short: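 Yeast strain cln2 rad14, bearing defects in cell cycle control and DNA repair, serves as the test system; values reflect growth inhibition compared with vehicle.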
row,SMILES,growth inhibition [%]
1,OC1C(OCc2ccccc2)OC(COCc2ccccc2)C(OC2OC(COCc3ccccc3)C(OCc3ccccc3)C(OCc3ccccc3)C2OCc2ccccc2)C1OCc1ccccc1 (stereo not given),-8.65
2,Nc1nc2c(-c3ccc([N+](=O)[O-])cc3)nnn2c2cccc(Cl)c12,4.85
3,C[C@H](CCC(=O)NCCS(=O)(=O)O)[C@H]1CC[C@H]2[C@@H]3CC[C@@H]4C[C@H](O)CC[C@]4(C)[C@H]3CC[C@]12C,-9.3
4,Cc1cc2nc(/N=C/c3nc(O)c(C)[nH]3)[nH]c2cc1C,20.4
5,OCC1OC2OC(c3ccccc3)(c3ccc(OCc4ccccc4)nc3OCc3ccccc3)OC2C1O (stereo not given),14.8
6,CCOC(=O)C(=CN1C/C(=C/C(C)=C/c2ccccc2)SC1=S)C(=O)OCC,-20.9
7,COC(=O)/C=C\C1(CC(C)C)N=C(c2ccccc2)OC1=O (stereo not given),11.2
8,S=c1[nH]c2ccccc2n2cccc12,12.8
9,C=CCN(CC=C)c1ccccc1,19.2
10,COC(=O)c1ccc([N+](=O)[O-])cc1C(=O)OC,-12.3
11,CCCOC(=O)c1ccccc1C(=O)OC1CCCCC1,-18
12,Cc1nn(-c2nc(-c3ccc(Br)cc3)cs2)c(C)c1C,9.6
13,O=C(O)CC1CCCNC1 (stereo not given),-18.6
14,CC(=O)CC(=O)NC(C)(C)CC(C)(C)C,10.8
15,CC(CO)(NC(=O)c1ccccc1)C(=O)O (stereo not given),11.1
16,FC(F)(F)C(F)(F)C(F)(F)C(F)(F)C(F)(F)C(F)(F)C(F)(F)c1noc(C(F)(F)C(F)(F)C(F)(F)C(F)(F)C(F)(F)C(F)(F)C(F)(F)F)n1,-5.25
17,CC(=O)N1C(NN(C)C)CCN1c1ccccc1 (stereo not given),-4.75
18,C=CCN(CC=C)C(=O)Nc1cccc2c(NC(=O)N(CC=C)CC=C)cccc12,4.5
19,[CH2+][B-]1(C)n2cc(Br)c[n+]2[B-](C)(C)[n+]2cc(Br)cn21,9.8
20,CN(C)CCCN1c2ccccc2Sc2ccc3ccccc3c21,-25.9

row,SMILES,growth inhibition [%]
1,Cn1c2c(c3ccccc31)CCCC2,-16.8
2,CC(C)=C1CCC(CN2CCCC2)C1=O (stereo not given),19.2
3,COc1ccc2c(c1)c1c3c(ccc4ncn2c43)N(CCN(C)C)CCN=1,-6.3
4,O=C(NN1C(=O)CSC1c1ccc(F)cc1)c1ccncc1 (stereo not given),-6.75
5,CCOC(=O)NC(Nc1ccc(F)cc1F)(C(F)(F)F)C(F)(F)F,10.2
6,CCN(CC)CC1CCCCCCCCCCC1=O (stereo not given),17.4
7,O=C(CC(O)(C(F)(F)F)C(F)(F)F)c1cccc(S(=O)(=O)N2CCOCC2)c1,8.05
8,CC(=O)Nc1cc2c(cc1Br)-c1ccccc1C2=O,-31.7
9,CCN1C(=NCCO)NS(=O)(=O)c2ccccc21,-1.95
10,O=C(CCCCCC(=O)CC(=O)CCc1ccccc1)CC(=O)CCc1ccccc1,15.4
11,NC(N)=N/N=C/C(=N\N=C(N)N)C(O)CO (stereo not given),2.4
12,S=C(Nc1ccccc1)Nc1nc(-c2ccccc2)c(N=Nc2ccc(Cl)cc2)s1,18.6
13,COc1cccc(C(Nc2nncs2)Nc2nncs2)c1,13.9
14,c1ccc(OCCSCCCCCCCCCCSCCOc2ccccc2)cc1,-12.6
15,Clc1ccc2nc(/C=C/c3ccccc3)cnc2c1,8.9
16,COc1ccc(C2C(C#N)=C(N)NC(=O)C2C(N)=O)cc1 (stereo not given),-0.1
17,O=C1/C(=C/c2ccccc2)CN(C(=O)CCN2CCOCC2)C/C1=C\c1ccccc1,31.6
18,CCN(CC)CCN1C(=O)c2c(c(-c3ccccc3)c3ccccc3c2-c2ccccc2)C1=O,13.2
19,CC(C)N(C(=O)C12C3C4C5(C(=O)O)C(C1C35I)C42C(=O)O)C(C)C (stereo not given),13.7
20,CN(C1c2ccccc2Oc2ccccc21)S(=O)(=O)c1ccc([N+](=O)[O-])cc1,21.8

# Assay: NCI Yeast Anticancer Drug Screen. Data for the bub3 strain (AID 167)
# Conditions: S. cerevisiae bub3 mutant strain, at 50.0 µM, stronger effect = higher value
# In short: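 Yeast carrying a defined mutation is treated with each compound, and growth is compared with that of vehicle-exposed cells to give inhibition.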
row,SMILES,growth inhibition [%]
1,OC1C(OCc2ccccc2)OC(COCc2ccccc2)C(OC2OC(COCc3ccccc3)C(OCc3ccccc3)C(OCc3ccccc3)C2OCc2ccccc2)C1OCc1ccccc1 (stereo not given),-3.3
2,Nc1nc2c(-c3ccc([N+](=O)[O-])cc3)nnn2c2cccc(Cl)c12,-32.5
3,C[C@H](CCC(=O)NCCS(=O)(=O)O)[C@H]1CC[C@H]2[C@@H]3CC[C@@H]4C[C@H](O)CC[C@]4(C)[C@H]3CC[C@]12C,-5.55
4,Cc1cc2nc(/N=C/c3nc(O)c(C)[nH]3)[nH]c2cc1C,14.1
5,OCC1OC2OC(c3ccccc3)(c3ccc(OCc4ccccc4)nc3OCc3ccccc3)OC2C1O (stereo not given),-10.4
6,CCOC(=O)C(=CN1C/C(=C/C(C)=C/c2ccccc2)SC1=S)C(=O)OCC,17.9
7,COC(=O)/C=C\C1(CC(C)C)N=C(c2ccccc2)OC1=O (stereo not given),36.1
8,S=c1[nH]c2ccccc2n2cccc12,-12.3
9,C=CCN(CC=C)c1ccccc1,14.6
10,COC(=O)c1ccc([N+](=O)[O-])cc1C(=O)OC,-52.8
11,CCCOC(=O)c1ccccc1C(=O)OC1CCCCC1,-2.4
12,Cc1nn(-c2nc(-c3ccc(Br)cc3)cs2)c(C)c1C,5.65
13,O=C(O)CC1CCCNC1 (stereo not given),-16
14,CC(=O)CC(=O)NC(C)(C)CC(C)(C)C,-34.8
15,CC(CO)(NC(=O)c1ccccc1)C(=O)O (stereo not given),3.45
16,FC(F)(F)C(F)(F)C(F)(F)C(F)(F)C(F)(F)C(F)(F)C(F)(F)c1noc(C(F)(F)C(F)(F)C(F)(F)C(F)(F)C(F)(F)C(F)(F)C(F)(F)F)n1,0.85
17,CC(=O)N1C(NN(C)C)CCN1c1ccccc1 (stereo not given),-22.5
18,C=CCN(CC=C)C(=O)Nc1cccc2c(NC(=O)N(CC=C)CC=C)cccc12,-21.8
19,[CH2+][B-]1(C)n2cc(Br)c[n+]2[B-](C)(C)[n+]2cc(Br)cn21,7.1
20,CN(C)CCCN1c2ccccc2Sc2ccc3ccccc3c21,8.95

row,SMILES,growth inhibition [%]
1,Cn1c2c(c3ccccc31)CCCC2,4.5
2,CC(C)=C1CCC(CN2CCCC2)C1=O (stereo not given),6.2
3,COc1ccc2c(c1)c1c3c(ccc4ncn2c43)N(CCN(C)C)CCN=1,1.4
4,O=C(NN1C(=O)CSC1c1ccc(F)cc1)c1ccncc1 (stereo not given),7.95
5,CCOC(=O)NC(Nc1ccc(F)cc1F)(C(F)(F)F)C(F)(F)F,-14.8
6,CCN(CC)CC1CCCCCCCCCCC1=O (stereo not given),-44
7,O=C(CC(O)(C(F)(F)F)C(F)(F)F)c1cccc(S(=O)(=O)N2CCOCC2)c1,0.6
8,CC(=O)Nc1cc2c(cc1Br)-c1ccccc1C2=O,9.45
9,CCN1C(=NCCO)NS(=O)(=O)c2ccccc21,-24.6
10,O=C(CCCCCC(=O)CC(=O)CCc1ccccc1)CC(=O)CCc1ccccc1,19.1
11,NC(N)=N/N=C/C(=N\N=C(N)N)C(O)CO (stereo not given),4.85
12,S=C(Nc1ccccc1)Nc1nc(-c2ccccc2)c(N=Nc2ccc(Cl)cc2)s1,-0.85
13,COc1cccc(C(Nc2nncs2)Nc2nncs2)c1,-20.3
14,c1ccc(OCCSCCCCCCCCCCSCCOc2ccccc2)cc1,-28.6
15,Clc1ccc2nc(/C=C/c3ccccc3)cnc2c1,14.1
16,COc1ccc(C2C(C#N)=C(N)NC(=O)C2C(N)=O)cc1 (stereo not given),-4.05
17,O=C1/C(=C/c2ccccc2)CN(C(=O)CCN2CCOCC2)C/C1=C\c1ccccc1,66.8
18,CCN(CC)CCN1C(=O)c2c(c(-c3ccccc3)c3ccccc3c2-c2ccccc2)C1=O,27.4
19,CC(C)N(C(=O)C12C3C4C5(C(=O)O)C(C1C35I)C42C(=O)O)C(C)C (stereo not given),-10.4
20,CN(C1c2ccccc2Oc2ccccc21)S(=O)(=O)c1ccc([N+](=O)[O-])cc1,3.35
